ELG1 repair inh: inhibitors of ELG1-dependent DNA repair in HEK293T cells; HEK293T ELG1-luciferase reporter, luminescence, 16 h; DNA damage induced by 5-fluorouridine; Potency, µM (doses to about 46.1 µM), actives largely listed as inhibitors; actives 2.3% (n = 330,000); AID 504467; note: nearly all actives have a fitted effect of over 55% in size
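5-Fluorouridine DNA damage + compound/DMSO, 2,000 cells/well, 16 h, 37 °C/5% CO2. ONE-Glo, 30 min RT, luminescence. Readout = decrease in reporter signal.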
VP16 counter: Gal4-VP16 reporter inhibition counter-screen; Drosophila S2 Gal4-VP16 UAS-luciferase, luminescence, 20 h; Potency, µM (highest dose often 53.6 µM), actives largely listed as inhibitors; actives 3.5% (n = 310,000);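 note: Gal4-VP16 expression switched on by copper sulfate through the metallothionein promoter; nearly all actives have a fitted effect of over 50% in size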
FBPA coupling cs: inhibits coupling enzyme system, counter-screen for aldolase hits | coupling enzyme system counterscreen, AmpLite Red fluorescence | activity change, negative = inhibition, % at 58.2 µM, hits read low | actives 0.67% (n = 290,000) | AID 2472; in the data active = activity change below about -30%
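First, compound is pin-transferred into glyceraldehyde-3-phosphate coupling-enzyme reagent at 57.5 uM final and held 10 min at RT. Next, substrate, coupling system and AmpLite Red are added. After 20 min RT, fluorescence (525/598 nm) is read.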
RORg inh: inhibitors of mouse ROR gamma transcriptional activity; actives 5.4% (n = 310,000); Potency, µM (highest dose often 53.6 µM), actives largely listed as inhibitors; AID 2551; Drosophila S2 Gal4-RORgamma UAS-luciferase reporter, 20 h; note: nearly all actives have a fitted effect of over 60% in size
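Drosophila S2 cells stably expressing Gal4-DBD/mouse RORγ fusion under metallothionein promoter plus UAS-luciferase; compound 1 h, then 700 uM CuSO4 induction for 20 h at ambient temperature; inhibition read as reduced luminescence.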
TSHR antagonist: blocks TSH signaling through the human TSH receptor; P16473; TSHR-expressing cells, TSH-stimulated cAMP HTRF, 2 h; stronger effect = lower value; activity change, negative = inhibition, % at 11.5 µM; actives 0.2% (n = 330,000); AID 504810;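 active = activity change below a set negative limit, meaning inhibition stronger than a set level, cut at about -70% in these data; inconclusive = activity change between two set negative limits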
Target sequence (P16473 whole entry, looked up): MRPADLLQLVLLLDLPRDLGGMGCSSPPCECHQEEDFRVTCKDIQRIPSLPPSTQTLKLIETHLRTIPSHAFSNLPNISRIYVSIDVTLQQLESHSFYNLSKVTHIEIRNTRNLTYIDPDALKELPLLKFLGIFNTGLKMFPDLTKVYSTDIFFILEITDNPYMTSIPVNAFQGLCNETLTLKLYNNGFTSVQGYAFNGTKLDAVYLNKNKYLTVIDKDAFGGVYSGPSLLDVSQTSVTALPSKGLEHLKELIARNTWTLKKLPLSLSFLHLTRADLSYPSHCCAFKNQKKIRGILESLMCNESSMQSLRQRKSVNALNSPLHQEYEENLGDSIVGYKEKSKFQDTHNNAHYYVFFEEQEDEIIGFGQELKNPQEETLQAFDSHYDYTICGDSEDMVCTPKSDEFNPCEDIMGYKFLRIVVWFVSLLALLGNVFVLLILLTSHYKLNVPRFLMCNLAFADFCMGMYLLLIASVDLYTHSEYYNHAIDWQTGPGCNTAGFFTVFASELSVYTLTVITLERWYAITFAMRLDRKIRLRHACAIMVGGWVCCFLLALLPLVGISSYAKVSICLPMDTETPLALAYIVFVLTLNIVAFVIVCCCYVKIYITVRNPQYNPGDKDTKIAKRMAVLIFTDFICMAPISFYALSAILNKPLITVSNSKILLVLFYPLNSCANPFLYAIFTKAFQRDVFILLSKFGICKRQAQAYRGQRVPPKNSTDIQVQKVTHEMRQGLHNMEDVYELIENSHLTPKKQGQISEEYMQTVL
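Antagonism was scored as loss of TSH-driven cAMP in TSHR cells, stimulated with 4nM TSH (EC80) for 2 hours at 37 deg C and detected by homogeneous HTRF competition immunoassay.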
A number is an active result; n = inactive; u = inconclusive; x = no result given; [ ] = another dose, or the depositor's remark. Most compounds without a hit are left out; they make up all but 8% or so of the library. Unless noted, calls come from the whole dose curve; as a rule, active = well fitted curve in the direction sought with a large enough effect; inconclusive = small, poorly fitted or top-dose-only effect, or another doubt; inactive = no such curve, though single readings can be large; an effect the other way counts as inactive or inconclusive.

SMILES	ELG1 repair inh	VP16 counter	FBPA coupling cs	RORg inh	TSHR antagonist
CCOC(=O)c1cc(C#N)c(=S)[nH]c1C	n	n	n	13µM	n
O=C(COc1ccccc1)N=C1SC2CS(=O)(=O)CC2N1c1ccc(F)cc1 (stereo not given)	n	n	n	n	n
COC(=O)C(Cc1ccccc1)NC(=O)CNC(=O)c1ccccc1OC (stereo not given)	n	n	n	n	n
CCC1(C)Cc2c(sc3nc(SC)[nH]c(=S)c23)CO1 (stereo not given)	n	6.3µM	n	u	n
CCOc1ccc(Cl)cc1/C=N/NC(=O)CNC(=O)c1ccccc1	n	n	-38	n	n
COc1cc2nc(CN3CCN(S(=O)(=O)c4c(F)cccc4F)CC3)[nH]c(=O)c2cc1OC	5.8µM	x	x	x	n
O=[N+]([O-])c1ccccc1CCc1cnc(Cl)s1	n	n	n	n	n
NS(=O)(=O)c1ccc(NC(=O)COc2ccc(C(=O)c3ccc(F)cc3)cc2)cc1	u	n	n	n	n
CC(=O)/C=C/n1c(=S)oc2ccccc21	u	3.2µM	n	2.8µM	n
CCC(Oc1ccccc1)C(=O)Nc1nc2ccccc2[nH]1 (stereo not given)	u	u	n	10µM	n
COc1ccc(N2CCN(C3CCCN(C(=O)CCN4CCCCO4)C3)CC2)cc1 (stereo not given)	n	n	n	n	n
COC(=O)c1c(N)n(CCCN2CCOCC2)c2nc3ccccc3nc12	n	n	n	n	n
CCC(=O)N1CCN(c2ccc(Cl)cc2NC(=O)c2ccc([N+](=O)[O-])o2)CC1	n	n	x	u	n
Brc1ccc(/C=N/Nc2nncc(-c3ccccc3)n2)o1	n	n	n	3.55µM	n
Cc1ccc(OCCNS(=O)(=O)c2ccc(N3CCCC3=O)cc2)cc1	u	13µM	n	u	n
O=C(Nc1cccc(NC(=O)c2ccc([N+](=O)[O-])o2)c1)c1ccco1	11.6µM	u	n	n	n
COCc1c(C(=O)N2CCN(CCOc3ccccc3)CC2)oc2ccccc12	n	x	x	x	n
Cc1c(C(O)CN2CCN(Cc3ccc4c(c3)OCO4)CC2)c2ccccc2n1C (stereo not given)	u	u	n	n	n
Cc1cccc(NC(=S)NC(NC(=O)OCc2ccccc2)C(Cl)(Cl)Cl)c1 (stereo not given)	n	u	n	11µM	n
CCOC(=O)c1c(-c2ccc(C)cc2)csc1NC(=O)c1ccc(N2C(=O)CCC2=O)cc1	u	n	n	n	n
O=C(Nc1ccccc1C(=O)N/N=C/c1ccco1)c1ccccc1	n	u	n	7.9µM	n
O=C1C(Cl)=C(NC(=O)c2ccccc2)C(=O)C(Cl)=C1NC(=O)c1ccccc1	n	u	n	7.1µM	-85
COc1ccccc1/C=C/C(=O)OCC(=O)N1CCN(S(=O)(=O)c2ccc(C)cc2C)CC1	u	x	x	x	n
O=C(NS(=O)(=O)N1CCOCC1)C1=C(N2CCCC2)COC1=O	u	x	x	x	n
Cc1cccnc1NC(=S)Nc1ccc(Cl)c(Cl)c1	u	u	n	u	n
SMILES	ELG1 repair inh	VP16 counter	FBPA coupling cs	RORg inh	TSHR antagonist
O=C(O)COc1ccccc1/C=N/NC(=O)c1cc(-c2ccc(Cl)cc2)nc2ccccc12	n	n	n	n	n
Cc1cccc(NC(=O)CSc2nsc(SCC(=O)Nc3cccc(C)c3)c2C#N)c1	8.2µM	n	n	n	n
Cc1nc(N2CCN(Cc3ccccc3)CC2)c(C#N)c2c1COC(C)(C)C2	7.31µM	n	n	u	n
O=C(NCc1ccc(OC(F)(F)F)cc1)C1CCC(=O)N(C2CC2)C1 (stereo not given)	n	x	n	x	n
O=C(NNC(=O)c1ccccc1F)C1=NN(c2ccccc2)C(=O)CC1	n	n	n	n	n
Cc1cc(C)n2nc(C(=O)OCC(=O)c3ccc(F)cc3)nc2n1	u	x	x	x	n
Cc1ccc(C(C[N+](=O)[O-])Sc2ccc(N)cc2)cc1 (stereo not given)	u	5.62µM	n	11.2µM	n
CC(C)c1ccc(S(=O)(=O)Nc2ccc3c(c2)OCO3)cc1	u	x	x	x	n
Cc1ccc(-c2cc(C(=O)N3CCOCC3)no2)cc1	u	14.1µM	n	7.94µM	n
COc1ccc(/C=C/C(=O)NC(=S)NNC(=O)[C@H]2C[C@@H]2c2ccccc2)cc1OC	u	n	n	n	n
Nc1ccc(Nc2nc3ccccc3[nH]2)cc1	n	n	n	n	n
CN(C)S(=O)(=O)c1cccc(NC(=O)Cc2ccc(-c3ccccc3)cc2)c1	n	n	x	n	n
Cc1ccc(-n2c(C)cc(C(=S)N3CCOCC3)c2C)cc1C	n	n	n	14.1µM	n
CCOc1ccccc1N1CCN(Cc2cccc(OC)c2OC)CC1	n	n	-41	n	n
COc1cccc(NC(=O)c2ccc(-n3cnnn3)cc2)c1	n	n	n	n	n
Cc1cc2ccccc2n2c(SCC(=O)N3CCc4ccccc4C3)nnc12	u	17.8µM	n	u	n
CN(C)C(CNC(=S)Nc1ccc(Cl)cc1)c1cccnc1 (stereo not given)	n	n	n	n	n
CCOC(=O)C(C(=O)OCC)c1cc(Br)c2noc3c2c1C(=O)c1ccccc1-3	u	u	-64.0	u	n
CC(=O)NCCc1nc2cc(NS(=O)(=O)c3ccccc3)ccc2n1C	n	n	n	n	n
CC(=O)N1CCC2(CC1)CCN(c1ccc(-c3ccccc3)cc1)CC2	x	u	n	n	x
O=C(/C=C\Nc1ccccn1)c1ccccc1	u	13µM	n	5µM	n
COc1ccc2[nH]cc(CCNc3nc(-c4ccccc4CN(C)C)nc4ccccc34)c2c1	x	n	n	n	x
O=C(N/N=C/c1ccc(N2CCOCC2)o1)c1cccc(C(F)(F)F)c1	n	3.98µM	n	6.31µM	n
CCOC(=O)c1c(C)n(C)c2ccc(OCC(O)Cn3c(C)nc4ccccc43)cc12 (stereo not given)	11.6µM	n	n	n	n
Cc1cc(N2CCCCC2)n2ncc(-c3ccccc3)c2n1	u	10µM	n	u	n
CS(=O)(=O)c1ccc(Cl)c(NC(=O)CSc2nnc(-c3cccs3)n2N)c1	n	x	x	x	n
COc1ccc(-c2oc(=O)c3cc(OC)c(OC)cc3c2C#C[C@]2(O)CC[C@H]3[C@@H]4CCc5cc(OC)ccc5[C@H]4CC[C@@]32C)cc1	n	x	x	x	n
Cc1ccccc1NC(=O)c1cccc(N2C(=O)C3C4CC(C(Br)C4Br)C3C2=O)c1 (stereo not given)	n	n	x	n	n
COc1ccc(C(=O)N/N=C/c2sc(N3CCOCC3)nc2-c2ccccc2)cc1OC	u	n	n	2.8µM	n
CC(C)(C)NC(=O)C(=O)NNC(=O)c1ccc(C(C)(C)C)cc1	n	u	n	8.9µM	n

Screening results (PubChem BioAssay)
